The list is not random: actives were taken first. Their share in the collection is about 19%.
TDP1 cell CPT: DT40-hTDP1 cell growth loss with CPT; chicken DT40 Tdp1-/-;hTDP1 cells + 20 nM CPT, ATP luminescence, 48 h; Potency, µM (titrated, usually from 46.2 µM), hits mostly inhibitors; actives 12% (n = 420,000); AID 686979; further: nearly all actives have a fitted effect of over 55% in size
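Chicken DT40 Tdp1-/- cells complemented with human TDP1, 400 cells/well, exposed to compounds plus 20 nM camptothecin for at least 48 h at 37 C; viability read as ATP content by CellTiter-Glo luminescence.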
HT1080NT lethal: kills 2HG-producing HT-1080-NT fibrosarcoma cells; HT-1080-NT fibrosarcoma viability, CellTiter-Glo ATP luminescence, 48 h; actives 1.6% (n = 360,000); Potency, µM (titrated, usually from 46.1 µM), actives largely listed as cytotoxic;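 further: NT is the 2HG producing partner of a matched IDH1 knockdown line; nearly all actives have a fitted effect of over 55% in size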
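Read-out is CellTiter-Glo luminescence after 10 minutes at room temperature, following 48 hours' compound treatment of HT-1080-NT cells (750 cells/well, RPMI, 5% FBS, 37 degrees C).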
DT40 TDP1 no CPT: qHTS for Inhibitors of human tyrosyl-DNA phosphodiesterase 1 (TDP1): qHTS in cells in absence of CPT; DT40 Tdp1-/- hTDP1 cells, no CPT, ATP luminescence, 48 h; actives 15% (n = 420,000); Potency, µM (titrated, usually from 46.2 µM), most hits filed as inhibitors; AID 686978, 2013; further: nearly all actives have a fitted effect of over 55% in size
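Compound effects on proliferation are scored in DT40 Tdp1-/-;hTDP1 cells in the absence of CPT. ATP levels (CellTiter-Glo luminescence) are recorded after a ≥48 hr, 37 °C incubation.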
uPA generation: inhibitors of cell surface uPA generation; Potency, µM (series often up to 38.3 µM), most hits filed as inhibitors; AID 540303; actives 0.31% (n = 330,000); cell surface uPA generation assay, qHTS; active means well fitted inhibition curve with a large enough effect; inconclusive means small, poorly fitted or top-dose-only effect; inactive means no such curve, though single readings can be large or run the other way; tested in mouse RAW 264.7 cells; further: nearly all actives have a fitted effect of over 55% in size
IL1B secr inh: inflammasome signaling inhibition, IL-1 beta readout | THP-1 LPS/ATP IL-1B secretion, AlphaLISA, 16 h; stronger effect = lower value | activity change, % at 57.5 µM | actives 4.7% (n = 360,000); in the data active means activity change below about -50%; inconclusive means mostly about -30% to -49%
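Secreted IL-1B measured by AlphaLISA bead assay after 16 h compound exposure of THP-1 cells; compounds (final up to 57.5 uM) added 1 h before LPS (250 ng/mL) and ATP (1.25 mM) stimulation; lower signal means less secretion.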
HT1080 IDH1KD tx: HT-1080 IDH1 knockdown cell toxicity (counter line); HT-1080 IDH1 knockdown viability, ATP luminescence, 48 h; Potency, µM (doses to about 46.1 µM), actives largely listed as cytotoxic; actives 2% (n = 360,000); AID 686971
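In this qHTS, HT-1080 cells depleted of IDH1 are exposed for 48 h at 37 °C to compound titrations. Toxicity is scored from CellTiter-Glo luminescence, with DMSO as full viability and medium alone as none.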
Large screens that a line does not name were inactive; ! = not confirmed by another sample. Unless noted, the call rests on the fitted dose curve; in most records, active means well fitted curve in the direction sought with a large enough effect; inconclusive means small, poorly fitted or top-dose-only effect, or another doubt; inactive means no such curve, though single readings can be large; an effect the other way counts as inactive or inconclusive.

CCN(CC)C(=O)c1sc2nc(-c3ccncc3)[nH]c(=O)c2c1C	none
O=S(=O)(Nc1ncnc2scc(-c3ccc(F)cc3)c12)c1cc(F)ccc1F	TDP1 cell CPT inconclusive, DT40 TDP1 no CPT 29.1µM
CN(C)c1ccc(C=c2c3ccccc3n3c2c2ccccc2[n+]3C)cc1	TDP1 cell CPT 1.2µM, HT1080NT lethal 23µM, DT40 TDP1 no CPT 1.5µM, IL1B secr inh -66, HT1080 IDH1KD tx 8.2µM
Fc1ccc(NC(=S)N/N=C/c2ccc(F)c(F)c2)cc1	TDP1 cell CPT 4.1µM, DT40 TDP1 no CPT 6.5µM
Cc1ccc2c(c1)C1CN(C)CCC1N2S(=O)(=O)c1ccccc1F (configuration not stated)	IL1B secr inh -51
O=Cc1ccc(OC(=O)c2cc(Cl)nc3ccccc23)cc1	TDP1 cell CPT inconclusive, DT40 TDP1 no CPT 21µM
COc1ccccc1C(CC(=O)Nc1nccs1)c1ccco1 (configuration not stated)	TDP1 cell CPT inconclusive, DT40 TDP1 no CPT 14.6µM
Cc1cc2nc(-c3cccc(NC(=O)c4ccc(Br)o4)c3C)oc2cc1C	TDP1 cell CPT inconclusive, DT40 TDP1 no CPT 23µM, uPA generation inconclusive, HT1080 IDH1KD tx inconclusive
CC(C)c1cc(C(=O)NCCc2ccccc2)no1	none
CS(=O)(=O)OCCCNCCCOS(C)(=O)=O	none (no result: HT1080NT lethal, uPA generation, IL1B secr inh, HT1080 IDH1KD tx)
COc1ccc(C(=O)NCC(=O)N2CCN(C(=O)c3ccco3)CC2)cc1	none
CCOC(=O)c1sc(NC(=O)CN2C(=O)NC3(CCC(C)CC3)C2=O)c(C(=O)OCC)c1C (configuration not stated)	none
CC1CC(C)CN(C(=O)c2nn(C)c3c2CS(=O)(=O)c2ccccc2-3)C1 (configuration not stated)	none
CCOC(=O)C1=C(N)Oc2ccc3ccccc3c2C1c1cccc(O)c1 (configuration not stated)	DT40 TDP1 no CPT inconclusive
COC(=O)Cc1c(C)[nH]n(-c2cc(Cl)cc(Cl)c2)c1=O	HT1080NT lethal inconclusive, IL1B secr inh -65, HT1080 IDH1KD tx inconclusive
CCCNC(=O)N[C@H]1C=C[C@H](CC(=O)NC2CCCCC2)O[C@@H]1CO	DT40 TDP1 no CPT inconclusive (no result: uPA generation)
C=CCNC(=S)N1CCN(Cc2ccc3c(c2)OCO3)CC1	none
O=C(CCS(=O)(=O)c1ccccc1Cl)NC1CCCCCC1	none
CC(C)(C)c1ccccc1NC(=O)Nc1nc(C(N)c2ccccc2Cl)cs1 (configuration not stated)	TDP1 cell CPT inconclusive, HT1080NT lethal inconclusive, DT40 TDP1 no CPT inconclusive, HT1080 IDH1KD tx inconclusive (no result: uPA generation)
CCOc1ccc(Cl)cc1C1=CC(=O)C[C@H](c2ccc(OC)cc2)C1	TDP1 cell CPT 2.91µM, HT1080NT lethal 2.06µM, DT40 TDP1 no CPT 4.11µM, uPA generation inconclusive, HT1080 IDH1KD tx 4.11µM
CCOc1ccc(CNC(=O)c2ccc3c(c2)nc2n3CCCCC2)cc1	none (no result: HT1080NT lethal, uPA generation, IL1B secr inh, HT1080 IDH1KD tx)
CCCCNC(=O)C(NC(=O)c1ccccc1)C(=O)c1ccccc1 (configuration not stated)	none (no result: uPA generation)
Cc1nc(C(F)(F)F)ccc1C(=O)N1CCC1(C)C(=O)NCc1ccc(Cl)cc1 (configuration not stated)	DT40 TDP1 no CPT inconclusive (no result: uPA generation)
NS(=O)(=O)c1cccc(NC(=O)c2cncc(Br)c2)c1	none
COc1ccc(N(CC(=O)NC2CC2)S(=O)(=O)c2ccccc2)cc1	none
O=C(O)/C=C/C(=O)Nc1ccccc1SC(F)(F)F	TDP1 cell CPT 7.3µM, DT40 TDP1 no CPT 21µM, uPA generation inconclusive
CCOC(=O)N1CCc2c(sc3c2c(=O)n(Cc2ccccc2)c(=O)n3CC(=O)Nc2ccc(F)cc2)C1	TDP1 cell CPT 5.8µM, DT40 TDP1 no CPT 10.3µM (no result: HT1080NT lethal, uPA generation, IL1B secr inh, HT1080 IDH1KD tx)
CCc1ccc(S(=O)(=O)NCCc2csc3nc(-c4ccccc4)nn23)s1	TDP1 cell CPT 21µM, DT40 TDP1 no CPT 23µM (no result: HT1080NT lethal, uPA generation, IL1B secr inh, HT1080 IDH1KD tx)
Cc1ccc(S(=O)(=O)N2C[C@H]3N(C(=O)OC(C)C)N(C(=O)OC(C)C)C[C@H](OC(=O)Nc4cccs4)[C@@]3(O)C2)cc1	TDP1 cell CPT inconclusive, DT40 TDP1 no CPT 23µM, IL1B secr inh -80 (no result: uPA generation)
CC1=C(\C=C/C(C)=C/C=C\C(C)=C\C(=O)O)C(C)(C)CCC1	TDP1 cell CPT 15µM!, DT40 TDP1 no CPT 12µM! (no result: HT1080NT lethal, uPA generation, IL1B secr inh, HT1080 IDH1KD tx)

High-throughput results from PubChem.
